Compounds with a hit are over-represented: about 1.1% of the library has one in this group of screens.
PGK inhibitor = qHTS Assay to Find Inhibitors of Phosphoglycerate Kinase. Phosphoglycerate kinase, glycosomal (Trypanosoma brucei brucei), P07378. Potency, µM (titrated, usually from 57.5 µM), for the others: at the highest dose activity change, negative = inhibition, usual class: inhibitors. 380,000 tested, 0.043% active. PGK/GAPDH coupled, Kinase-Glo luminescence, 60 min; note: nearly all actives have a fitted effect of over 60% in size
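Recombinant glycosomal PGK reaction used 1,3-bisphosphoglycerate generated in-well by GAPDH (100nM final) in 100mM TEA pH 7.6, 5mM MgCl2, 0.01% Tween-20. After 60 minutes at room temperature, ATP was read by Kinase-Glo Plus luminescence end-point.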
Tb PFK block = qHTS Assay to Find Inhibitors of T. brucei phosphofructokinase; Potency, µM (doses to about 57.5 µM), without a hit: at the highest dose activity, negative = inhibition, usual class: inhibitors; ATP-dependent 6-phosphofructokinase (Trypanosoma brucei brucei), O15648; T. brucei PFK, ADP-Glo luminescence; 330,000 tested, 0.17% active;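 note: 0% = uninhibited 1x PFK enzyme wells and -100% = no-enzyme wells; nearly all actives have a fitted effect of over 60% in size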
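Activity is normalized to no-enzyme wells (full inhibition) and 1.25 nM enzyme wells (no inhibition). Reaction: 0.5 mM F6P, 0.1 mM ATP, 45 min RT, ADP-Glo luminescence; concentration-response curves fitted and classed by quality.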
Pin1 inh = qHTS Assay to Find Inhibitors of Pin1; Peptidyl-prolyl cis-trans isomerase NIMA-interacting 1 (Homo sapiens), Q13526; Pin1 FP peptide displacement, HiFluor488, 10 min; Potency, µM (doses to about 115 µM), without a hit: at the top dose activity, negative = inhibition, usual class: inhibitors; 390,000 tested, 0.009% active; AID 504891, 2011; active = well fitted inhibition curve with a large enough effect in the polarisation, with a control signal flat, not every such curve was filed as active; inconclusive = small, poorly fitted or top-dose-only effect, or effect the other way, or a change in a side signal; inactive = no such curve, though single readings can be large or run the other way; the % refers to the polarisation
VDR inhibitor = Inhibitors of the vitamin D receptor (VDR): qHTS; VDR-SRC2-3 peptide fluorescence polarization, 2 h; Potency, µM, inactives show max response, negative = inhibition, usual class: inhibitors; 400,000 tested, 0.93% active
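Measured by FP: displacement of SRC2-3 coactivator peptide from VDR by library compounds, following a two-hour ambient incubation.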
GLS inh = qHTS for Inhibitors of Glutaminase (GLS). Glutaminase kidney isoform, mitochondrial (Homo sapiens), O94925. GLS enzymatic activity, qHTS titration. Potency, µM (series often up to 45.5 µM), for inactives: top-dose activity change, negative = inhibition, hits mostly inhibitors. 410,000 tested, 0.21% active. AID 624170, 2012
Target sequence (O94925 whole entry, looked up, canonical isoform): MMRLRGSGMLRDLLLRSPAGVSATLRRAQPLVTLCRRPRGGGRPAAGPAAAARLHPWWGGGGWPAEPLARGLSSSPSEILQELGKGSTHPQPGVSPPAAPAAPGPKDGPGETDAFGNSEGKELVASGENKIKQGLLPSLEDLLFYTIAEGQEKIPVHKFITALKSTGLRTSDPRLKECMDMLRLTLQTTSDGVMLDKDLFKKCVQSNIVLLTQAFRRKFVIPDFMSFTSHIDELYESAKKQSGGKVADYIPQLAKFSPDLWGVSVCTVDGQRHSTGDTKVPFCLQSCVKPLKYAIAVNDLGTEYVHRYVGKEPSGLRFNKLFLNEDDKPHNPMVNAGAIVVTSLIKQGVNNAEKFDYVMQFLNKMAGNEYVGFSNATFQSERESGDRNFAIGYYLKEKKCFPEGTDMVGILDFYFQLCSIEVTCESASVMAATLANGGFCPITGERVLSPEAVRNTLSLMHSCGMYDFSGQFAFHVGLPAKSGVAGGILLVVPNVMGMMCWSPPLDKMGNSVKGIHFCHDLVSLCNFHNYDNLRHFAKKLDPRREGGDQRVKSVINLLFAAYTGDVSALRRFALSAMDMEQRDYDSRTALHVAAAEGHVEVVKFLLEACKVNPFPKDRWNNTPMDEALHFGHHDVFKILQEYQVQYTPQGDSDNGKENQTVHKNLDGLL
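hKGA in 45 mM KH2PO4 (pH 8.2), 0.02% Tween-20 with compound, then 1mM L-Glutamine (stock as added) plus glutamate oxidase/HRP/Amplex red coupling mix. Fluorescence read initially and after 30 min at RT; signal change reflects glutamate formation.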
Active calls of the source: *; i = inactive; ? = inconclusive; / = not tested or not shown. Unless noted, calls come from the whole dose curve; as a rule, active = well fitted curve in the direction sought with a large enough effect; inconclusive = small, poorly fitted or top-dose-only effect, or another doubt; inactive = no such curve, though single readings can be large; an effect the other way counts as inactive or inconclusive. Unless noted, % is set by controls: 0 for no effect and ±100 for the full control effect; potency is the fitted concentration of half-maximal effect.

SMILES	PGK inhibitor	Tb PFK block	Pin1 inh	VDR inhibitor	GLS inh
COc1ccc(CS(=O)(=O)/C(Cl)=C(/Cl)C(=O)Nc2ccc(OC)nc2)cc1	-7%	4%	0%	40µM*	-4%
Cc1ccc(S(=O)(=O)Nc2cc3c(C(=O)OCc4ccccc4)c(C)oc3c3ccccc23)c(C)c1	7%	/	55%	-9%	1%
CC(C)(C)c1cc(CNC2CS(=O)(=O)C[C@@H]2O)cc(C(C)(C)C)c1O (stereo partly specified)	9%	-1%	-4%	50µM*	2%
CCc1ccc(Nc2n[n+](C)c(-c3ccncc3)s2)cc1	i	3%	-6%	79µM*	8%
CC(=O)N(C(C)=O)c1ncnc2c1c(-c1ccc(Cl)cc1)nn2C(C)(C)C	-5%	-2%	-5%	50µM*	-10%
CCOC(=O)c1nc(NCc2ccccc2)sc1C	6%	?	7%	71µM*	5%
CC(C)CCn1c(O)c(N=NC(=O)Cn2ccc(C(F)(F)F)n2)c2ccccc21	-1%	0%	1%	79µM*	?
Cc1ccc(C(=O)NN2C(=O)c3ccc(S(=O)(=O)c4ccc(C(=O)O)cc4)cc3C2=O)cc1	3%	1%	-9%	40µM*	-5%
COc1ccc(CNc2ncncc2-c2cccnc2)c(OC)c1	/	/	/	-10%	/
c1cncc(CNc2ncncc2-c2ccoc2)c1	/	/	/	50µM*	/
CCOC(=O)CSc1nnc([C@H](Cc2ccccc2)NC(=O)OC(C)(C)C)o1	-2%	0%	8%	9%	0%
CCOC(=O)c1c(NC(=O)/C=C\C(=O)O)sc(C)c1-c1ccccc1	-5%	2%	4%	-26%	1%
COc1ccc(C(NC(=O)C2CCN(CCOc3ccc(Cl)cc3)CC2)c2cccs2)cc1 (stereo unspecified)	/	/	/	/	11%
Cn1cc(-c2nc3cnc(N4CCOCC4)nc3n(CCC#N)c2=O)c2ccccc21	/	/	/	0%	/
O=C(NCc1ccco1)c1cccc2c(-c3ccc(F)c(F)c3)coc12	/	/	/	/	2%
O=C(C[C@@H]1C/C=C\C[C@H](Cc2ccc(F)cc2)C(=O)OC[C@H]2CCCN2C1=O)NCCO	-5%	-1%	-6%	11%	-11%
CC(C(=O)Nc1ccccc1C(=O)N1CCOCC1)N(c1ccc(Cl)cc1)S(C)(=O)=O (stereo unspecified)	1%	0%	-3%	22µM*	?
CCc1nc(SCC(=O)c2cccc([N+](=O)[O-])c2)n[nH]1	-2%	-5%	0%	50µM*	15%
Cc1ccc(-c2ccccc2NC(=O)CCl)o1	-10%	2%	1%	-7%	1%
CCOc1ccc(C2CC(=O)Nc3nc(SCc4ccccc4C)[nH]c(=O)c32)cc1OC (stereo unspecified)	-10%	/	5%	-2%	6%
CCC(=O)Oc1c(Sc2ccc(C)cc2)c(C)nn1-c1ccccc1	-6%	/	0%	79µM*	4%
O=C(/C=C/c1ccccc1)c1ccc2ccccc2c1	-8%	/	?	?	0%
CCCCCCCCc1ccc(-c2ccc(C(=O)O)cc2)cc1	/	/	/	3%	/
CCc1ccc(NC(=O)c2nc(S(=O)(=O)Cc3ccccc3)ncc2Cl)cc1	/	-17%	/	/	/
Cc1cc(SCC(=O)NN)c2cc(Br)ccc2n1	-2%	-15%	21%	28µM*	36%
SMILES	PGK inhibitor	Tb PFK block	Pin1 inh	VDR inhibitor	GLS inh
O=C(CCCN1CCOCC1)c1ccc2c(c1)OCCO2	-8%	4%	-5%	-19%	-3%
O=C(/C=C/c1cccc2ccccc12)c1ccncc1	i	-1%	0%	14µM*	1%
O=C1N=c2ccccc2=C1c1[nH]c(=S)[nH]c1O	i	-29%	1%	3%	0%
COc1ccc(NC(=O)O/N=C2/CCCc3ccc(OC)cc32)cc1	1%	-3%	-1%	45µM*	107%
CCCNC(=O)CN1C(=O)NC(CCSC)C1=O (stereo unspecified)	i	-6%	-2%	-15%	1%
COc1ccc(S(=O)(=O)Nc2ccccc2C)cc1	-1%	3%	?	1%	15%
CCCS(=O)(=O)c1ncc(Cl)c(C(=O)N(Cc2ccccc2)Cc2ccco2)n1	-9%	/	1%	22µM*	6%
Cc1nc2cc(NC(=O)Nc3ccc(Br)cc3)ccc2o1	-5%	-5%	0%	-9%	2%
Oc1ccccc1C(Nc1nccs1)c1ccc2cccnc2c1O (stereo unspecified)	5%	-4%	-7%	7%	16µM*
CCc1ccc(C2c3c(-c4ccccc4)n[nH]c3C(=O)N2c2ccc(C(=O)O)cc2)cc1 (stereo unspecified)	-13%	/	-10%	?	16µM*
Cc1cccc(Cc2c(C)nc3nc(SCc4ccccc4F)nn3c2C)c1	-10%	/	12%	5%	0%
O=C(O)c1cc(N=Nc2ccc(O)c(C(=O)O)c2)ccc1O	/	/	/	-10%	45%
O=C(O)CSc1nnnn1C1CCCCC1	1%	0%	-6%	71µM*	11%
CN(C)C(=O)c1ccc(-c2ccc3ncnc(Nc4ccccc4)c3c2)cc1	/	/	/	2%	/
Cc1ccc(NC(CC(=O)c2ccccc2)C(=O)O)cc1Cl (stereo unspecified)	-7%	-8%	17%	?	28%
CCOC(=O)c1scc(-c2ccccc2)c1S(=O)(=O)Nc1ccc(N(C)C)cc1	6%	/	1%	20µM*	39%
Cc1cccc(C(=O)NCC(=O)N2CCC2)c1	-11%	-7%	-3%	0%	7%
COc1cc(O)c2c(c1)C(=O)c1cc(C)cc(O)c1C2=O	/	/	/	22µM*	/
O=C(CN1C(=O)CC(c2ccco2)Sc2ccccc21)Nc1ccccc1F (stereo unspecified)	-5%	3%	29%	79µM*	2%
Cc1cc(SCC(=O)OCC(=O)N(C)c2ccccc2)nc2ccccc12	i	?	2%	-4%	-2%
C=CCn1c(NC(=O)c2ccccc2Cl)c(C#N)c2nc3ccccc3nc21	-7%	-14%	?	35µM*	2%
CSc1nc(N(C)CCO)c2sc3nc(-c4ccco4)c4c(c3c2n1)CCC4	?	?	/	?	13µM*
Cc1cccc(N2CCN(S(=O)(=O)c3ccc(-c4ccc(=O)[nH]n4)o3)CC2)c1C	i	1%	17%	0%	-2%
COc1ccc(-c2cc(C(F)(F)F)nc(SCC(=O)NC(C)c3ccccc3)n2)cc1 (stereo unspecified)	i	/	1%	-12%	1%
Oc1ccc(NCc2ccccc2OCc2ccccc2F)cc1	-3%	-6%	3%	40µM*	12%
